Results from the supplement of paper PMC6411743.
± gives the standard deviation of the averaged measurements. The full data set covers some 6,200 targets. This sample favours those with the largest changes.

Compound: Nc1ncnc2c1ncn2[C@@H]1O[C@H](COP(=O)(O)OP(=O)(O)NP(=O)(O)O)[C@@H](O)[C@H]1O [adenylyl imidodiphosphate]
Test: NP40-soluble protein abundance relative to vehicle (solubility fold change) (ratio); higher = more soluble protein in presence of AMP-PNP
Method in brief: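 Across three independent experiments, values are fold changes against the detergent-processed vehicle for each replicate, based on vsn-normalised intensities. The samples were Jurkat crude lysate treated with eight concentrations (0.1 to 10 mM) for 10 min at room temperature and then 3 min at 37 °C. Lysate was solubilised with 0.8% NP40 and benzonase, ultracentrifuged, and the supernatant analysed by TMT-labelled LC-MS/MS.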

Sequence of UniProt P38935 (P38935 whole entry): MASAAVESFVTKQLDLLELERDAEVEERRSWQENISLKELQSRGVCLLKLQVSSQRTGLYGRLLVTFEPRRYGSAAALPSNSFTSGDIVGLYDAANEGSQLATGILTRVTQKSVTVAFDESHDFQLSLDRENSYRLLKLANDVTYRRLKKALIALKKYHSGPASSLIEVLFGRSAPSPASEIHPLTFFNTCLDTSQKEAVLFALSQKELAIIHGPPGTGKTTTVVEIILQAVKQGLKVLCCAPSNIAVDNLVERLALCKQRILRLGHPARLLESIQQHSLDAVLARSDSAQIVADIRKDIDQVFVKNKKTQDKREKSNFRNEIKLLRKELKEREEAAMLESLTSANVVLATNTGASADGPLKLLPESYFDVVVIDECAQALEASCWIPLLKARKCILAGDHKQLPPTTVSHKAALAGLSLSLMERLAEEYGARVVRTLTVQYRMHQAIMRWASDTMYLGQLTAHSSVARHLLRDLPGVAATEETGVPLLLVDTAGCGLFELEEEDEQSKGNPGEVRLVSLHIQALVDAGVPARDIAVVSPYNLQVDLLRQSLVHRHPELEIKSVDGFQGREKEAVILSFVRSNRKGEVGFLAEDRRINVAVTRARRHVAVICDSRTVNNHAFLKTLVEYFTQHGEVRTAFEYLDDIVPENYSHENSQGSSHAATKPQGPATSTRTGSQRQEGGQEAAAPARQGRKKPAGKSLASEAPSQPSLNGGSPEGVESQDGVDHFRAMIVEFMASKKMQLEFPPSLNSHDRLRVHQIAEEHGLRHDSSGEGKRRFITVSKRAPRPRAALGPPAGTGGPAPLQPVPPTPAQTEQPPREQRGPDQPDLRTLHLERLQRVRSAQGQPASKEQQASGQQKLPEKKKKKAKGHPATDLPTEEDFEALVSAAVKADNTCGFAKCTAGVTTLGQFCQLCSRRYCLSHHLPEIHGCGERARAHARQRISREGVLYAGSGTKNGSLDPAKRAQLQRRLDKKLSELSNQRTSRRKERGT
Sequence of UniProt P26368 (P26368 whole entry): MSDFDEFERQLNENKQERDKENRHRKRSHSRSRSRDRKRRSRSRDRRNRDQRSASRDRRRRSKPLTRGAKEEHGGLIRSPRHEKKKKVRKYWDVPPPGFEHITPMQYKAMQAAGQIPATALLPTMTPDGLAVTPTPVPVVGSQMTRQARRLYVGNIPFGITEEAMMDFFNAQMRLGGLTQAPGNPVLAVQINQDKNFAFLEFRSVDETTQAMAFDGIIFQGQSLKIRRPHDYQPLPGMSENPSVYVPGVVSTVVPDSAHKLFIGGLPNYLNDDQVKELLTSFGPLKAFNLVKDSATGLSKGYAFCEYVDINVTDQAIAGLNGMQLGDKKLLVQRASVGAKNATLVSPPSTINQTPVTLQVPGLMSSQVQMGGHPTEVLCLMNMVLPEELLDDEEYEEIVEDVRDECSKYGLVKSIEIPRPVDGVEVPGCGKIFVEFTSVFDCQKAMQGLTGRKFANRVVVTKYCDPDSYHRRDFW
Sequence of UniProt Q13243 (Q13243 whole entry): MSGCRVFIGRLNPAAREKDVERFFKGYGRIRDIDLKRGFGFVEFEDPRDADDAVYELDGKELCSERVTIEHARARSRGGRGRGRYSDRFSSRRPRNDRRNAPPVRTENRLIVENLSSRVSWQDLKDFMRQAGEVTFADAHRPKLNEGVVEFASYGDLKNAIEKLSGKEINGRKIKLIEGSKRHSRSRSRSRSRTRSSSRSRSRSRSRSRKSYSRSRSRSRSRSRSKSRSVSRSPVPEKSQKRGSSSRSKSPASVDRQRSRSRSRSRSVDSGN
Sequence of UniProt O75367 (O75367 whole entry): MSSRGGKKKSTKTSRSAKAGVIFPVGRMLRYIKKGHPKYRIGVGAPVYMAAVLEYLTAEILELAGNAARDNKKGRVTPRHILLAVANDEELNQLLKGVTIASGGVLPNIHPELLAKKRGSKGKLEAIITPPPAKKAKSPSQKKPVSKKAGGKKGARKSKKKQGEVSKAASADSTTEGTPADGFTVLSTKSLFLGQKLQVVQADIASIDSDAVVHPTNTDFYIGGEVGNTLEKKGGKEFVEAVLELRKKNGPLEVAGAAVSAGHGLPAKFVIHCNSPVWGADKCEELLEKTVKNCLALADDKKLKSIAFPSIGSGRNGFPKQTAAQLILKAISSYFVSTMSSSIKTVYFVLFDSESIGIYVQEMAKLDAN
Sequence of UniProt P43686 (P43686 whole entry): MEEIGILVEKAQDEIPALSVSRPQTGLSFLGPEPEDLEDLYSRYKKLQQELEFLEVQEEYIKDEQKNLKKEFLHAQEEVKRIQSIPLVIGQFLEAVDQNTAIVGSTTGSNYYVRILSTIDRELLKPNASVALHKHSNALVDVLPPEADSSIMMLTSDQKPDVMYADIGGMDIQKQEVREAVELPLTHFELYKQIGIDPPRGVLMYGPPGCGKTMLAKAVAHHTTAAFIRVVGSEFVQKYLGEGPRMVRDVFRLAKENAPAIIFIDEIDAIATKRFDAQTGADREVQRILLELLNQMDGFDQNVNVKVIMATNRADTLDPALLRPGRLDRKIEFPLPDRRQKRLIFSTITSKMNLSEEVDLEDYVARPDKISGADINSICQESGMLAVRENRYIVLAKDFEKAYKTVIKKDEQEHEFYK
Sequence of UniProt P11182 (P11182 whole entry): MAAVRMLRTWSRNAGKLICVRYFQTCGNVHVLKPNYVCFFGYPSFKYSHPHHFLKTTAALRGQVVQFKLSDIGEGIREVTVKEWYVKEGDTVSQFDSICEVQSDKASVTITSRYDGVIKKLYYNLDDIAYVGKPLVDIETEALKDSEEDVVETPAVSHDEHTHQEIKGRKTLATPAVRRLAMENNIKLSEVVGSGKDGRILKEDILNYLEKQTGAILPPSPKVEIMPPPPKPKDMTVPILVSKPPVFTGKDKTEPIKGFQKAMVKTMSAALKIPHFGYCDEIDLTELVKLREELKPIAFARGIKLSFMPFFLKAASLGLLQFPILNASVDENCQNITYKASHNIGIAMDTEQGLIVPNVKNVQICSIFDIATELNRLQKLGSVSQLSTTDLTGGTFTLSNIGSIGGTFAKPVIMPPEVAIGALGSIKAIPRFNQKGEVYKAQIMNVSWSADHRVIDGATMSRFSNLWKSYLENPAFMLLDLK
Sequence of UniProt P08559 (P08559 whole entry): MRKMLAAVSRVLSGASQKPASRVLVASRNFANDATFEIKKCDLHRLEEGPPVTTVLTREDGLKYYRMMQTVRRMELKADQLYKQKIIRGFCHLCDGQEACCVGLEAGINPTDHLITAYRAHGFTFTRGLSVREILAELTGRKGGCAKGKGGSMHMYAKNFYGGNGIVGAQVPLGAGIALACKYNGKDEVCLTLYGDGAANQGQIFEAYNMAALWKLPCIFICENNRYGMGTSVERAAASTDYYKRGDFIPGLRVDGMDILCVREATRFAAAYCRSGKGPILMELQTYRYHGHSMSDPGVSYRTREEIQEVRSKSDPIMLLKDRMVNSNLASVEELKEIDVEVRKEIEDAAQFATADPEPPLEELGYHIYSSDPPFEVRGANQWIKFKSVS
Sequence of UniProt O75531 (O75531 whole entry): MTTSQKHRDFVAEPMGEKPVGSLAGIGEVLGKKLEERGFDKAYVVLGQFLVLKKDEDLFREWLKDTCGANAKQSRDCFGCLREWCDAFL
Sequence of UniProt Q08945 (Q08945 whole entry): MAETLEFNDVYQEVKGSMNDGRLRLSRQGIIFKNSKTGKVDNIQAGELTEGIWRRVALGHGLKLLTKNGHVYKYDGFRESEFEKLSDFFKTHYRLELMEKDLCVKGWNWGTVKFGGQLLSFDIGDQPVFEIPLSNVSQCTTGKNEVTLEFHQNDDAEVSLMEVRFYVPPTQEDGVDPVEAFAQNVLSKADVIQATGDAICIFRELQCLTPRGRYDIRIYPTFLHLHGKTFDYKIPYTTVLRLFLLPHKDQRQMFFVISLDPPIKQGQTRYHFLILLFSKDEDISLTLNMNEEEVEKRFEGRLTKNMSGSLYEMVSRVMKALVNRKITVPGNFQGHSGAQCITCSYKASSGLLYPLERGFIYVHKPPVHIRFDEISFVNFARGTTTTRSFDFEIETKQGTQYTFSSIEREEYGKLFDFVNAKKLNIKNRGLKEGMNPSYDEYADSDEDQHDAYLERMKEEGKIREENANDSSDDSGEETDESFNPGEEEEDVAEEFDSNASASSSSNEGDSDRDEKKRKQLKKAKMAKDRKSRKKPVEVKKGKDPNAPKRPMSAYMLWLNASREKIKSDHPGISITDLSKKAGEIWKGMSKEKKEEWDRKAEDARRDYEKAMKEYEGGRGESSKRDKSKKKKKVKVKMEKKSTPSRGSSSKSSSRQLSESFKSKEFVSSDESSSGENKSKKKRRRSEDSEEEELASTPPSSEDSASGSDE
Sequence of UniProt P53384 (P53384 whole entry): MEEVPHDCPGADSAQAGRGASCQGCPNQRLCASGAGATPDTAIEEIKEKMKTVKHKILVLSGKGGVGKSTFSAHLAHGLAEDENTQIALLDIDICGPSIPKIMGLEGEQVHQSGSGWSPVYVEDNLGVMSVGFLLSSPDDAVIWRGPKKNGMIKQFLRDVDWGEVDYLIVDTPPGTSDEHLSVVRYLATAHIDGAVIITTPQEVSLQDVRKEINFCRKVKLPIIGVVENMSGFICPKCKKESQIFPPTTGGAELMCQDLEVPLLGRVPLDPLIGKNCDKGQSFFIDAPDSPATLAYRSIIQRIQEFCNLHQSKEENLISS
Sequence of UniProt P55795 (P55795 whole entry): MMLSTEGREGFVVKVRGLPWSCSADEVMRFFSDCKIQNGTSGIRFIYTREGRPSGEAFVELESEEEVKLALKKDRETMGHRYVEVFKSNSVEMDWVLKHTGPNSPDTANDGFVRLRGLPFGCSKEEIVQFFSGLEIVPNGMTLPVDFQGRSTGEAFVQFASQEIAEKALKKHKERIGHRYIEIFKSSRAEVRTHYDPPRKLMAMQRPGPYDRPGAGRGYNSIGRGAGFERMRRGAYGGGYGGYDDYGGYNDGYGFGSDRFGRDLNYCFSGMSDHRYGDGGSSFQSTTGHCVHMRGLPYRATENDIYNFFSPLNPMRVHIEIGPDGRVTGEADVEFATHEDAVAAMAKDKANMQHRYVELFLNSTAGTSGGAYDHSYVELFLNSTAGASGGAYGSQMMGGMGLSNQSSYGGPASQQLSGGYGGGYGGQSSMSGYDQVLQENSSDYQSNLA

Target	NP40-soluble protein abundance (concentration: 1mM)	NP40-soluble protein abundance (concentration: 2mM)	NP40-soluble protein abundance (concentration: 4mM)	NP40-soluble protein abundance (concentration: 6mM)	NP40-soluble protein abundance (concentration: 8mM)	NP40-soluble protein abundance (concentration: 10mM)
HIST1H1E (UniProt P10412)	1.04 ± 0.06	1.15 ± 0.09	1.12 ± 0.05	1.25 ± 0.15	1.24 ± 0.23	1.56 ± 0.14
MYL6B (UniProt P14649)	1.02 ± 0.042	1.1 ± 0.053	1.01 ± 0.034	0.987 ± 0.051	0.925 ± 0.041	0.962 ± 0.019
BANF1 (UniProt O75531)	2.32 ± 0.38	2.76 ± 0.16	3 ± 0.25	3.73 ± 0.25	4.03 ± 0.2	4.25 ± 0.21
PSMC4 (UniProt P43686)	0.906 ± 0.041	0.921 ± 0.06	0.885 ± 0.08	0.871 ± 0.079	0.866 ± 0.082	0.859 ± 0.1
RBM5 (UniProt P52756)	1.05 ± 0.026	1.072 ± 0.0062	1.09 ± 0.038	1.06 ± 0.071	1.06 ± 0.061	1.1 ± 0.071
HNRNPH2 (UniProt P55795)	0.9889 ± 0.0045	0.934 ± 0.086	0.946 ± 0.028	0.947 ± 0.023	0.9566 ± 0.0082	0.908 ± 0.019
UniProt Q02880|Q02880-2	1.56 ± 0.036	1.63 ± 0.041	1.77 ± 0.12	1.88 ± 0.19	1.95 ± 0.18	2.01 ± 0.25
UniProt P53384|P53384-2	0.979 ± 0.025	0.969 ± 0.057	1 ± 0.031	0.982 ± 0.022	0.97 ± 0.014	0.96 ± 0.063
UniProt P00167|P00167-2	0.995 ± 0.028	0.984 ± 0.033	0.936 ± 0.036	0.992 ± 0.011	0.948 ± 0.021	0.966 ± 0.012
RPL7 (UniProt P18124)	0.966 ± 0.094	0.953 ± 0.039	0.962 ± 0.07	0.895 ± 0.056	0.902 ± 0.097	0.985 ± 0.024
IGHMBP2 (UniProt P38935)	1.17 ± 0.014	1.16 ± 0.05	1.22 ± 0.083	1.26 ± 0.086	1.33 ± 0.06	1.42 ± 0.12
UniProt P16383|P16383-2	1.05 ± 0.038	1.09 ± 0.044	1.101 ± 0.0092	1.08 ± 0.03	1.07 ± 0.033	1.097 ± 0.0024
UniProt P17812	0.932 ± 0.03	0.873 ± 0.06	0.91 ± 0.033	0.96 ± 0.077	0.97 ± 0.04	0.924 ± 0.044
PSMD2 (UniProt Q13200)	0.891 ± 0.014	0.849 ± 0.068	0.854 ± 0.074	0.858 ± 0.087	0.851 ± 0.086	0.816 ± 0.12
PYGB (UniProt P11216)	1.06 ± 0.1	1.09 ± 0.15	1.35 ± 0.14	1.43 ± 0.17	1.54 ± 0.24	1.47 ± 0.24
UniProt P08559|P08559-3|P08559-4|P08559-2	0.979 ± 0.13	0.94 ± 0.13	0.925 ± 0.13	0.923 ± 0.17	0.95 ± 0.12	0.965 ± 0.15
PCNA (UniProt P12004)	1.008 ± 0.0098	0.998 ± 0.012	0.957 ± 0.012	0.973 ± 0.015	0.951 ± 0.018	0.935 ± 0.024
UniProt Q13105|Q13105-2|Q13105-3	1.01 ± 0.06	1.011 ± 0.0042	1.03 ± 0.028	1.04 ± 0.057	1.04 ± 0.051	1.07 ± 0.072
DBT (UniProt P11182)	0.977 ± 0.14	1.01 ± 0.12	1.01 ± 0.15	0.999 ± 0.2	0.971 ± 0.14	1.03 ± 0.19
UniProt P04049|P04049-2	1.03 ± 0.023	1.06 ± 0.037	1.07 ± 0.04	1.05 ± 0.036	1.06 ± 0.033	1.05 ± 0.032
UniProt Q13243	1.1 ± 0.056	1.2 ± 0.091	1.17 ± 0.07	1.19 ± 0.013	1.208 ± 0.0093	1.36 ± 0.12
UniProt P26368|P26368-2	0.986 ± 0.075	1 ± 0.025	1.11 ± 0.069	1.24 ± 0.098	1.41 ± 0.09	1.51 ± 0.12
SSRP1 (UniProt Q08945)	1.05 ± 0.053	1.07 ± 0.03	1.13 ± 0.045	1.35 ± 0.055	1.47 ± 0.058	1.73 ± 0.1
UniProt O75367|O75367-2|O75367-3	1.01 ± 0.066	1 ± 0.055	1.05 ± 0.075	1.15 ± 0.034	1.26 ± 0.092	1.44 ± 0.049
WDHD1 (UniProt O75717)	1.01 ± 0.021	0.996 ± 0.012	0.99 ± 0.015	0.963 ± 0.036	0.953 ± 0.016	0.937 ± 0.014
PAK1 (UniProt Q13153)	0.989 ± 0.035	1.05 ± 0.046	0.989 ± 0.036	0.981 ± 0.013	0.926 ± 0.032	0.975 ± 0.041
UniProt Q01826|Q01826-2	1.03 ± 0.033	1.07 ± 0.05	1.03 ± 0.051	0.985 ± 0.037	0.985 ± 0.026	1.01 ± 0.05
NUDT2 (UniProt P50583)	0.9311 ± 0.0079	0.909 ± 0.027	1.56 ± 0.26	1.22 ± 0.17	1.49 ± 0.23	1.14 ± 0.14
UniProt P15170-2|P15170-3|H3BSV8	0.993 ± 0.025	0.955 ± 0.035	0.96 ± 0.01	0.995 ± 0.012	0.964 ± 0.014	0.968 ± 0.043
ARG2 (UniProt P78540)	0.983 ± 0.026	1.02 ± 0.033	1.02 ± 0.033	1.01 ± 0.027	0.997 ± 0.019	0.985 ± 0.038
